HEK cytotox – kills HEK 293 cells. HEK 293 viability, ATP luminescence (CellTiter-Glo), 48-72 h. Potency, µM (doses to about 115 µM), without a hit: at the highest dose activity change, negative = cytotoxicity, usual class: inhibitors. actives 6.6% (n = 94,000). AID 1345083; also: nearly all actives have a fitted effect of over 60% in size
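Pintool-delivered compounds were incubated with HEK 293 cells (250 cells/well) at 37 degree Celsius for 48 or 72 hr. ATP-dependent luminescence (CellTiter-Glo) then reported remaining viable cells.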
Luciferase inh – inhibitors of firefly (Photinus pyralis) luciferase; P08659; purified P. pyralis luciferase, luminescence, biochemical; Potency, µM (highest dose often 115 µM), actives largely listed as inhibitors; actives 2.5% (n = 76,000); AID 1347043; also: nearly all actives have a fitted effect of over 65% in size
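Inhibitors were tested against purified firefly luciferase in a biochemical, low-substrate format (both substrates at 10uM) and luminescence measured with a CCD imager.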
hNpr1 antagonist – antagonists of human natriuretic peptide receptor Npr1. P16066. HEK293 hNpr1 GloSensor cGMP, ANP-stimulated luminescence. Potency, µM (top dose mostly 46.3 µM), for the others: top-dose activity change, negative = inhibition, hits mostly inhibitors. actives 1.6% (n = 76,000); calls by dose curve; also: nearly all actives have a fitted effect of over 60% in size
Target sequence (P16066 whole entry, looked up): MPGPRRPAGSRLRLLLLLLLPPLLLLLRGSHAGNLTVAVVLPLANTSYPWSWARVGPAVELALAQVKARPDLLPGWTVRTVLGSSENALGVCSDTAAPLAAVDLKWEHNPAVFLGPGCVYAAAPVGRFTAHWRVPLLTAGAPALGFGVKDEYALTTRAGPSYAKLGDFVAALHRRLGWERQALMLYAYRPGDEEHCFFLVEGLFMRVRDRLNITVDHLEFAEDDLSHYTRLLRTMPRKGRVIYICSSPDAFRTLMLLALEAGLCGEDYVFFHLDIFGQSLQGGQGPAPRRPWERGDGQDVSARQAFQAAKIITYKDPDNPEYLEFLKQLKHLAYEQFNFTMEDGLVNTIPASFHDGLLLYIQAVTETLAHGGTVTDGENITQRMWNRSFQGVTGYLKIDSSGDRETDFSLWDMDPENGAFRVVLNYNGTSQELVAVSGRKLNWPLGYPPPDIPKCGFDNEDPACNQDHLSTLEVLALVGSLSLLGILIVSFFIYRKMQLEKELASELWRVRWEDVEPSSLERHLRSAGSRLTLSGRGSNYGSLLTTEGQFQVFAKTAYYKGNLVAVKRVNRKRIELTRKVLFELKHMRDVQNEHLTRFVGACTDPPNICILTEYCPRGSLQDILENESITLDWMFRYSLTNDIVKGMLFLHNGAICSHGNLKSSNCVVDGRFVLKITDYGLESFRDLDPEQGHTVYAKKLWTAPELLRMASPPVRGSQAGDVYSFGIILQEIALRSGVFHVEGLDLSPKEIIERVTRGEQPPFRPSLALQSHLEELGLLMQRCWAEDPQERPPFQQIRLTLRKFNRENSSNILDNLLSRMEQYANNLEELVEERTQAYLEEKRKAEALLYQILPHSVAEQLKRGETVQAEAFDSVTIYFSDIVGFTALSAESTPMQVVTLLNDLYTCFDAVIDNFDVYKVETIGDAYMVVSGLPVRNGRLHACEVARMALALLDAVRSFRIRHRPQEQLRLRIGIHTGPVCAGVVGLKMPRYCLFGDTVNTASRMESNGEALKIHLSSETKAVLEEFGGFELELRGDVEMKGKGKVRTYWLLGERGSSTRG
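Compound pre-incubated 30 min at room temperature on GloSensor-loaded HEK293 cells stably carrying hNpr1 and the pGS-40F cGMP biosensor. Stimulation uses hNppA at 0.1 nM final; luminescence is taken at baseline and 20 min post-agonist.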
NIH3T3 tox – cytotoxic compounds in NIH 3T3 cells; NIH 3T3 viability, CellTiter-Glo ATP luminescence, 48-72 h; Potency, µM (highest dose often 96.7 µM), inactives show top-dose activity change, negative = cytotoxicity, actives largely listed as inhibitors; actives 4.3% (n = 94,000); AID 1345082; also: nearly all actives have a fitted effect of over 55% in size
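Mouse fibroblast NIH 3T3 cells, 400 per well, received compound via pintool and were incubated for 48 or 72 hr prior to CellTiter-Glo ATP luminescence measurement.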
Active calls of the source: *; [ ] = remark or other dose. In the library only some 11% were active in any assay of this set; here they are far more common. Unless noted, calls follow the shape of the dose curve; as a rule, active = well fitted curve in the direction sought with a large enough effect; inconclusive = small, poorly fitted or top-dose-only effect, or another doubt; inactive = no such curve, though single readings can be large; an effect the other way counts as inactive or inconclusive. % is scaled to controls: 0 for no effect and ±100 for the full control effect; potency is read from the fitted curve at half-maximal effect.

What do the screens show for `COc1ccc(-c2cccc(COc3ccc4c(cnn4CC[S+](C)(=O)[O-])c3)c2)cc1`?
HEK cytotox: inconclusive; Luciferase inh: inconclusive; hNpr1 antagonist: -29.5%[70.6 µM]; NIH3T3 tox: inconclusive

What do the screens show for `C#CCNC(=O)C1CCCN1C(=O)c1cccc(-c2cccnc2)c1` (stereo not given)?
HEK cytotox: -0.6%; NIH3T3 tox: -19.6%

What do the screens show for `CNC(=O)[C@@H]1CN(S(=O)(=O)c2cc(F)ccc2F)C[C@H]1COC`?
HEK cytotox: inconclusive; Luciferase inh: inactive; hNpr1 antagonist: 1.1%; NIH3T3 tox: inactive

Results for O=C(CCC(=O)n1ncc2c(Cl)cccc21)N1CCC(Cc2nc(C3CCOCC3)no2)CC1 ?
HEK cytotox: inconclusive; Luciferase inh: inactive; hNpr1 antagonist: 12.6µM*; NIH3T3 tox: -15.1%

Results for CN1C(=O)c2cccn2CC1C(=O)Nc1ccc(F)cc1 (stereo not given) ?
HEK cytotox: 2.5%; NIH3T3 tox: -7.8%

How did O[C@H]1CC[C@@H](Cc2cc(COc3ccccc3)on2)O[C@@H]1CNCc1cccnc1 do in these assays?
HEK cytotox: -7.3%[172 µM]; Luciferase inh: inactive; hNpr1 antagonist: -22.3%[70.6 µM]; NIH3T3 tox: -8.1%[138 µM]

What do the screens show for `c1cc(-c2cc3c(ccn3Cc3ccncc3)c(N3CCOCC3)n2)c2cc[nH]c2c1`?
HEK cytotox: 31.6µM*; Luciferase inh: inactive; hNpr1 antagonist: -16.1%[70.6 µM]; NIH3T3 tox: 35.5µM*

How did CN1CCCC1COc1ccc2c(n1)CN(Cc1ccc(C(F)(F)F)cc1)C(=O)CO2 (stereo not given) do in these assays?
HEK cytotox: inconclusive; Luciferase inh: inactive; hNpr1 antagonist: -1.6%[70.6 µM]; NIH3T3 tox: inconclusive

Results for O=C(NCCc1noc(C(F)(F)F)n1)[C@H]1CCC[C@H](O)C1 ?
HEK cytotox: -4.8%; Luciferase inh: inactive; hNpr1 antagonist: 6.0%; NIH3T3 tox: -6.4%

How did CC1(C)[C@H](Cc2cc(-c3ccc(F)cc3)on2)C[C@@H]1NC1CCOCC1 do in these assays?
HEK cytotox: inconclusive; Luciferase inh: inactive; hNpr1 antagonist: -2.2%[70.6 µM]; NIH3T3 tox: inconclusive

What do the screens show for `Cc1ccc(-n2nc(C)c([C@@H]3C=C[C@@H](NCc4ccc(F)cc4)C3)c2C)cc1Cl`?
HEK cytotox: 31.6µM*; Luciferase inh: 44.7µM*; hNpr1 antagonist: -30.5%[70.6 µM]; NIH3T3 tox: inconclusive

What do the screens show for `COc1ccccc1-c1cccc(CN2CCC(NC(=O)c3ccc(F)cc3)CC2)c1`?
HEK cytotox: 39.8µM*; NIH3T3 tox: inconclusive

How did Cc1ccc(CC(=O)N2CCc3cn(C)c4cccc(c34)C2)cc1 do in these assays?
HEK cytotox: 79.4µM*; Luciferase inh: inactive; hNpr1 antagonist: 3.2%; NIH3T3 tox: inconclusive

Results for COc1ccc(-c2ccc(C(=O)N3CCN(C(=O)Nc4ccccc4)CC3)cc2)nn1 ?
HEK cytotox: -18.4%; NIH3T3 tox: -20.4%

How did COc1ccccc1C(=O)N1CCC2(CC1)CC(=O)c1ccc(Cl)cc1O2 do in these assays?
HEK cytotox: inconclusive; Luciferase inh: inactive; hNpr1 antagonist: 2.0%; NIH3T3 tox: inconclusive

Results for COc1cccc(CN2Cc3nc(-c4cccc(NC(C)=O)c4)ccc3OCC2=O)c1 ?
HEK cytotox: 79.4µM*; Luciferase inh: inactive; hNpr1 antagonist: -15.2%[70.6 µM]; NIH3T3 tox: inconclusive

Results for CCCCCC(=O)N1CCC(=O)N(CCOC)C[C@H]2COc3ccc(C)cc3[C@H]21 ?
HEK cytotox: -18.4%; NIH3T3 tox: inconclusive

How did COC[C@@H]1CN(Cc2cccc(OC)c2OC)C[C@H]1c1ccccn1 do in these assays?
HEK cytotox: inconclusive; Luciferase inh: inactive; hNpr1 antagonist: -7.1%; NIH3T3 tox: inconclusive

Results for Cc1noc(C)c1-c1cnc(Nc2ccncc2)c2c1CCO2 ?
HEK cytotox: inconclusive; Luciferase inh: inactive; hNpr1 antagonist: -0.6%[70.6 µM]; NIH3T3 tox: inconclusive

What do the screens show for `C[S+](=O)([O-])CCn1ncc2cc(OCc3cccc(-c4ccccc4F)c3)ccc21`?
HEK cytotox: 50.1µM*; Luciferase inh: 15.8µM*; hNpr1 antagonist: inconclusive; NIH3T3 tox: inconclusive

How did O=C(Nc1cccc(Cl)c1)c1ccc2nnc(-c3ccc(Cl)cc3)n2c1 do in these assays?
HEK cytotox: 39.8µM*; NIH3T3 tox: 44.7µM*

How did Cc1ncsc1CN1C(=O)CO[C@H](c2ccc(NS(C)(=O)=O)cc2)[C@H]1CO do in these assays?
HEK cytotox: -5.0%[172 µM]; Luciferase inh: inactive; hNpr1 antagonist: 5.3%[70.6 µM]; NIH3T3 tox: -15.0%[174 µM]

Results for CC1CCCN(c2ncnc3c2CN(c2cccnc2)C(=O)CN3C)C1 (stereo not given) ?
HEK cytotox: -23.7%; Luciferase inh: inactive; hNpr1 antagonist: 9.2%; NIH3T3 tox: -16.7%

Results for CC1=C[C@@H](CNS(=O)(=O)c2ccc(F)cc2)[C@H](C(C)C)C[C@H]1CC(=O)NCCN(C)C ?
HEK cytotox: inconclusive; Luciferase inh: inactive; hNpr1 antagonist: -0.5%; NIH3T3 tox: 39.8µM*

Results for Cc1nn(-c2ccc(C(F)(F)F)cc2)c(C)c1[C@@H]1C=C[C@@H](NS(=O)(=O)c2ccccc2)C1 ?
HEK cytotox: 44.7µM*; Luciferase inh: inactive; hNpr1 antagonist: -29.3%; NIH3T3 tox: 39.8µM*

How did CCOc1ccccc1CN1CCC2(CCN(C(=O)OC)CC2)Oc2ccccc21 do in these assays?
HEK cytotox: inconclusive; Luciferase inh: inactive; hNpr1 antagonist: 0.0%; NIH3T3 tox: inconclusive

What do the screens show for `COCCOCc1nc(C2CCN(C(=O)NCCc3ccccc3)CC2)no1`?
HEK cytotox: 0.7%; Luciferase inh: inactive; hNpr1 antagonist: 4.8%; NIH3T3 tox: -11.4%

What do the screens show for `O=C(NCCC1=CCCCC1)C1CCN(C(=O)c2ncn3c2COC(c2ccccc2)C3)CC1` (stereo not given)?
HEK cytotox: -6.5%; Luciferase inh: 2µM*; hNpr1 antagonist: -22.4%; NIH3T3 tox: -9.7%

How did O=C1[C@H]2CN(Cc3cc(Br)ccc3F)C[C@H]2C(=O)N1CCc1ccccc1 do in these assays?
HEK cytotox: inconclusive; Luciferase inh: inactive; hNpr1 antagonist: -9.6%; NIH3T3 tox: inconclusive

How did COc1cccc(-c2ccc(CN3CCCC(N[S+](=O)([O-])c4cccs4)C3)cc2)c1 (stereo not given) do in these assays?
HEK cytotox: 12.6µM*; NIH3T3 tox: 31.6µM*

What do the screens show for `COCCNC(=O)C[C@@H]1C[C@@H](C(C)C)[C@H](CNS(=O)(=O)c2ccccc2)C=C1C`?
HEK cytotox: -22.1%[172 µM]; Luciferase inh: inactive; hNpr1 antagonist: -3.7%[70.6 µM]; NIH3T3 tox: 112µM*

How did O=C(NC1COC1)c1ccc2c(c1)C1(CCN(CC3CC3)C1)CN2Cc1ccccc1 (stereo not given) do in these assays?
HEK cytotox: inconclusive; Luciferase inh: inactive; hNpr1 antagonist: 2.6%[70.6 µM]; NIH3T3 tox: -25.2%[138 µM]

Results for CCN1c2cc(C(=O)Nc3cccc(OC)c3)ccc2C(=O)N2CCCC21 (stereo not given) ?
HEK cytotox: inconclusive; Luciferase inh: inactive; hNpr1 antagonist: 5.0%; NIH3T3 tox: -27.8%

Results for O=C(Cc1c[nH]c2ncc(-c3ccccc3)cc12)Nc1cccnc1 ?
HEK cytotox: 70.8µM*; Luciferase inh: inactive; hNpr1 antagonist: -24.0%[70.6 µM]; NIH3T3 tox: 28.2µM*

Assay outcomes: PubChem BioAssay, National Center for Advancing Translational Sciences (NCATS)
